In PubChem BioAssay (NCI):
This is part of a sample that, as a whole, favours compounds with a hit. Of some 83,000 tested, about 20% had one in any assay.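 96-well plates, one dose, 48 hours. Percent growth reported; active if below 10.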 Values without a mark were called inactive. Active and inactive are the calls of the source.

Key:
Assay in all cases: NCI-60 one-dose screen, 48 h (100 = growth as untreated, 0 = no growth, -100 = all killed)
Conditions in all cases: 10 µM unless noted
NCI-H23 lung = system: NCI-H23 lung
NCI-H226 lung = system: NCI-H226 lung
NCI-H322M lung = system: NCI-H322M lung
HOP-62 NSCLC = system: HOP-62 NSCLC
NCI-H460 lung = system: NCI-H460 lung
HOP-92 NSCLC = system: HOP-92 NSCLC
NCI-H522 lung = system: NCI-H522 lung
A549/ATCC NSCLC = system: A549/ATCC NSCLC
786-0 renal = system: 786-0 renal
COLO 205 colon = system: COLO 205 colon
DU-145 prostate = system: DU-145 prostate
K-562 leukemia = system: K-562 leukemia
MALME-3M melanoma = system: MALME-3M melanoma
MDA-MB-231 breast = system: MDA-MB-231 breast
RXF 393 renal = system: RXF 393 renal
SF-268 CNS = system: SF-268 CNS
SF-295 CNS = system: SF-295 CNS
SF-539 CNS = system: SF-539 CNS
UACC-257 melanoma = system: UACC-257 melanoma
M14 melanoma = system: M14 melanoma

| SMILES | growth (NCI-H23 lung) | growth (NCI-H226 lung) | growth (NCI-H322M lung) | growth (HOP-62 NSCLC) | growth (NCI-H460 lung) | growth (HOP-92 NSCLC) | growth (NCI-H522 lung) | growth (A549/ATCC NSCLC) | growth (786-0 renal) | growth (COLO 205 colon) | growth (DU-145 prostate) | growth (K-562 leukemia) | growth (MALME-3M melanoma) | growth (MDA-MB-231 breast) | growth (RXF 393 renal) | growth (SF-268 CNS) | growth (SF-295 CNS) | growth (SF-539 CNS) | growth (UACC-257 melanoma) | growth (M14 melanoma) |
| --- | --- | --- | --- | --- | --- | --- | --- | --- | --- | --- | --- | --- | --- | --- | --- | --- | --- | --- | --- | --- |
| Nc1ccc(Sc2ccc([N+](=O)[O-])c3nonc23)cc1 | 95.8% | 96.5% | 101% | 92.2% | 96.7% | 103% | 2.03% (active) | 89.8% | 93.5% | 40.6% | 97.3% | 26.7% | 57% | 92.4% | 104% | 98% | 96.9% | 91.9% | 86.9% | 88.7% |
| CC(=O)OC[C@H]1OC(Sc2sc(C(=O)c3ccc(Cl)cc3)c(N)c2-c2nc3ccccc3s2)[C@H](OC(C)=O)[C@@H](OC(C)=O)[C@@H]1OC(C)=O (stereo not given in full) | 63.3% | 75.9% | 93.9% | 90.3% | 67.5% | 93.7% | 88.1% | 86.4% | 99.3% | 90.4% | 70.7% | 87.7% | 69.4% | 56.2% | 112% | 77.3% | 95.1% | 58.6% | 96.6% | 89.6% |
| COc1ccc(/C=C(/C#N)n2nnc3cccc(F)c32)cc1 | 14.6% | 60.4% | 25.2% | 38.1% | 4.61% (active) | -2.46% (active) | -24.6% (active) | 37% | 10.6% | 1.85% (active) | -10.7% (active) | 12.8% | 32.5% | 0.925% (active) | -37.9% (active) | 28.2% | 16% | -39.3% (active) | 41.1% | -27% (active) |
| COc1cc2oc(-c3ccc(O)cc3)cc(=O)c2c(O)c1-c1c(OC)cc(O)c2c(=O)cc(-c3ccc(O)cc3)oc12 | 31.9% | 70.8% | 28.8% | 27% | 11.8% | 62.3% | 45.8% | 69.8% | 48.8% | 67.5% | 53.5% | 44.5% | 63.2% | 48.5% | -44.1% (active) | 12.8% | 67.1% | 18% | 91.5% | 28% |
| COc1ccc([C@H]2c3cc(OC)c(OC)cc3C=C(C=O)C2CO)cc1OC (stereo not given in full) | 62.8% | 80.8% | 97.8% | 62.1% | 69.8% | 36.8% | 32.1% | 80.6% | 45.7% | 45% | 61.9% | 20.1% | 68.2% | 70.2% | -9.23% (active) | 60.5% | 12.7% | 38% | 39.7% | 35.7% |
| COc1ccc(C(=O)N=Nc2c(O)n(C)c3ccccc23)cc1 | 85.3% | 91.1% | 94.4% | 97.6% | 94% | 86.1% | 91.5% | 105% | 106% | 106% | 108% | 89.3% | 103% | 85.2% | 100% | 95.8% | 101% | 89.8% | 106% | 101% |
| COc1ccc(C2C(C#N)=C(N)Oc3c2sc2c(C)cccc32)cc1 (stereo not given) | 18.2% | 13.5% | 48.2% | 40.8% | 7.35% (active) | 80% | 21.5% | 28.4% | 27.8% | 0.625% (active) | 22.4% | 6.98% (active) | 62.5% | 16.6% | -11.7% (active) | 49.6% | 3.47% (active) | -16.8% (active) | 72.1% | 8.58% (active) |
| COc1ccc(-c2conc2-c2ccccc2)cc1 | 29.1% | 70.5% | 46.3% | 42.4% | 7.41% (active) | 71.4% | -6.84% (active) | 23.3% | 27% | -7.37% (active) | 11.5% | 13.3% | 56.2% | 11.6% | -21.8% (active) | 44.6% | 16.3% | -23.4% (active) | 71.5% | 6.54% (active) |
| CCCCn1c(-c2ccc(-c3nc(-c4ccc(Cl)cc4)no3)cc2)nc(-c2ccccc2)c1-c1ccccc1 | 68.2% | 84.2% | 90.4% | 92.4% | 95.6% | 75.4% | 75.2% | 36.3% | 82% | 98.8% | 93.4% | 58.9% | 92% | 79.9% | 101% | 95.5% | 79% | 85.5% | 97.8% | 94.4% |
| Cc1ccc(/C=N\NC(=O)c2[nH]c3ccc(F)cc3c2-c2ccccc2)cc1 | 38% | 46.4% | 57.7% | 42.3% | 3.26% (active) | 4.75% (active) | -42.3% (active) | 23% | 35.1% | -78.8% (active) | -2.21% (active) | 16.9% | 15.6% | 36.5% | 47.6% | 38.9% | -6.59% (active) | 21.4% | 59.7% | 24.1% |
| Cc1ccc2c(n1)C(=O)C(Cl)=C(Nc1ccccc1C(C)C)C2=O | 49.8% | 59.1% | 62.7% | 90.8% | 82.4% | 106% | 39.3% | 94.7% | 91.2% | 116% | 63.2% | 12% | 42.5% | 30.3% | 83.6% | 86.4% | 101% | 65.9% | 24.9% | 63% |
| O=C(Nc1ccc(Cl)cc1F)c1cc(Cl)ccc1O | -20% (active) | -9.16% (active) | -11.1% (active) | 7.55% (active) | -5.39% (active) | -21.7% (active) | -3.15% (active) | 7.91% (active) | -0.322% (active) | 22.2% | 12.5% | 4.51% (active) | -32.2% (active) | -34.5% (active) | -12.7% (active) | 7.67% (active) | -69.5% (active) | 4.82% (active) | -17.9% (active) | -12.3% (active) |
| CCCCOc1ccc(/C=N/NC(N)=S)cc1 | 87.6% | 68.9% | 94.9% | 116% | 96.5% | 68.2% | 8.46% (active) | 91.4% | 68.3% | 85% | 95.6% | 65% | 90.2% | 55.7% | 85.7% | 88.7% | 96.9% | 78.9% | 78.4% | 78% |
| O=C(CCOCCNC(=O)COc1ccc2c(c1)OCC(c1ccc(F)cc1)C2=O)NCCCC(O)(P(=O)(O)O)P(=O)(O)O (stereo not given) | 98% | 106% | 102% | 105% | 108% | 120% | 94.9% | 103% | 103% | 112% | 108% | 105% | 113% | 107% | 121% | 98.6% | 102% | 101% | 112% | 109% |
| CCCCNC(=O)Oc1ccc(/C(=C(\C)c2ccc(Cl)cc2)c2ccc(OCCN3CCCCC3)cc2)cc1 | 78.8% | 99.1% | 94.8% | 78.6% | 85.9% | 64.5% | 85.2% | 63.8% | 63.2% | 69.2% | 90.4% | 21.6% | 81.7% | 94% | 79.5% | 76.1% | 91.7% | 71.7% | 35.5% | 68.2% |
